ssDAF-12 act: activates DAF-12 receptor from parasite S. stercoralis. HEK293 ssDAF-12/GRIP1 lit1-tk-luc reporter, luminescence; % of 3 µM dafachronic acid response. 1% of 370,000 active. activation, % at 6.8 µM;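 active means activation above the mean over all tested compounds plus 3 SD, cut at about 0.9% in these data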;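 further: 0% = DMSO-only wells and 100% = 3 µM delta7-dafachronic acid wells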
hgDAF12 agonist: agonists of H. glycines DAF-12 nuclear receptor; HEK293 GAL4-hgDAF12 UAS-luciferase reporter, agonist luminescence; normalized to butyrate control; 1.8% of 370,000 active; AID 687014; activation, % at 6.8 µM;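 active means activation above a cutoff set at the mean of all screened compounds plus 3 SD, cut at about 10% in these data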;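 further: 0% = DMSO wells and 100% = sodium butyrate wells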
hcDAF-12 act: H. contortus DAF-12 activation, primary screen | HEK293 hcDAF-12 lit1-tk-luc reporter, luminescence; 0% DMSO, 100% Δ7-dafachronic acid | activation, % at 6.8 µM | 1.4% of 370,000 active | AID 652067;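 active means activation above the mean of all tested compounds plus 3 SD, cut at about 5.5% in these data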;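 further: 100% = response to 3 µM Δ7-dafachronic acid high control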
AHR act: human AHR activation. P35869. AHR-responsive luciferase reporter cells, luminescence. activation, % at 5 µM. 2.5% of 320,000 active. AID 2796; in the data active means activation above about 47%;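 further: 0% = vehicle wells and 100% = reference agonist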
DAX1 inh-1: inhibits human nuclear receptor DAX1; HEK293 Gal4-DAX1 luciferase reporter, luminescence; inhibition, % at 6.75 µM; 0.99% of 340,000 active;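 active means inhibition above the mean over all tested compounds plus 3 SD, cut at about 4.2% in these data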;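 further: 0% = DAX1-transfected cells with DMSO and 100% = empty-vector control cells with DMSO; inhibition shows as a rise in luminescence from relieved DAX1 repression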
DAX1 inh-2: inhibitors of DAX1 repression of SF-1 activated StAR promoter; HEK293T StAR-luciferase reporter, SF-1/DAX-1 repression relief; inhibition, % at 6.8 µM; 1.1% of 370,000 active;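 active means inhibition above the mean over all tested compounds plus 3 SD, cut at about 3.6% in these data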;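 further: 0% = DAX-1 cells with DMSO and 100% = cells lacking DAX-1 with DMSO; higher inhibition means more luminescence from relief of DAX-1 repression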
LXR ag: counter-screen for hcDAF-12 agonists: agonists of human LXR-beta | shares compounds with hcDAF-12 act | HEK293 Gal4-LXR tk-luc reporter, luminescence, 24 h; normalized: DMSO 0%, positive control 100% | activation, % at 6.8 µM | 3,400 tested, under 10 active | AID 743027;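 active means mean percent activation of the reporter above a cutoff set as the average over tested compounds plus their standard deviation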
hcDAF12 ag: confirmation of H. contortus DAF-12 agonists; shares compounds with hcDAF-12 act; HEK293 hcDAF-12 lit1-tk-luc reporter, luminescence; % of Δ7-dafachronic acid response; activation, % at 6.8 µM; 61% of 3,400 active; AID 743032;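 active means mean activation across triplicate tests above the threshold derived from the earlier primary screen, cut at about 5.5% in these data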;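 further: 0% = DMSO only wells and 100% = 3 µM Δ7-dafachronic acid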
Numbers without * were called inactive; x = no result given. Only some compounds are listed: those with a hit (about 5.7% of all), similar ones and a draw of the others.

SMILES	ssDAF-12 act	hgDAF12 agonist	hcDAF-12 act	AHR act	DAX1 inh-1	DAX1 inh-2	LXR ag	hcDAF12 ag
Cc1c(S(=O)(=O)Nc2ccc3c(c2)OCCO3)c(=O)n(C)c(=O)n1C	-1.0	-1.9	1.4	-0.7	1.0	0.8	x	x
CCOc1ccc(NC(=O)C(=O)NCCN2CCN(C(=O)c3ccc(C)cc3)CC2)cc1	-0.7	-1.8	-1.8	2.6	-1.4	-0.3	x	x
COc1ccc(S(=O)(=O)Nc2c(C(=O)O)[nH]c3ccccc23)cc1OC	2.0*	6.2	7.9*	54.6*	-0.2	0.3	0.1	5.2
COc1ccc(-n2[nH]c3c(cnc4ccccc43)c2=O)cc1	-1.1	3.7	0.9	x	x	0.0	x	x
CCC1=C(OC(=O)N(CC)CC)N2C(=O)OC(=NCCc3c[nH]c4ccccc34)[C@]2(Cc2ccccc2)[C@H]2C1=CC[C@H]1C(=O)N(CC)C(=O)[C@H]12	-0.4	1.9	-0.5	11.6	-1.1	-0.5	x	x
COc1ccc(CCNC(=O)CCNC(=O)c2ccco2)cc1	-0.6	2.0	6.8*	0.6	0.4	0.4	-0.4	0.1
O=c1c2cc(F)ccc2[nH]c(=S)n1CCCN1CCOCC1	-2.0	-1.6	10.6*	-0.9	4.0	0.1	-0.2	-0.7
C=CCn1c(COc2ccc(CC)cc2)nnc1SC/C(O)=C(\C#N)c1nc2ccccc2[nH]1	0.1	1.5	8.2*	19.6	0.2	0.1	-0.1	6.1*
O=C1Cc2ccccc2C(=O)N1CCc1ccccc1	0.3	5.8	6.9*	72.6*	4.7*	0.2	0.1	4.3
CSc1nnc2sc3cc(C)ccc3n12	0.1	7.2	9.6*	x	1.3	-0.6	-0.1	4.7
COc1ccc(-c2cnc(C(O)c3ccccc3)[nH]2)cc1 (stereo not drawn)	-0.7	8.4	6.7*	x	x	4.3*	0.8	7.1*
CCOc1ccc(C(=O)NCCc2ccccc2)cc1	0.1	6.9	6.6*	-5.5	-1.6	5.7*	1.4	9.2*
N/C(=N\OC(=O)c1cccc2ccccc12)c1ccncc1	2.3*	3.7	7.5*	67.2*	3.0	-0.1	0.2	4.2
Cc1cc(C(=O)NNC(=O)c2cccc(Cl)c2)no1	-0.9	0.9	0.1	-0.2	x	0.2	x	x
O=C(NNC(=S)Nc1ccccc1)c1cccs1	-0.7	7.4	0.3	-1.0	2.8	1.5	x	x
O=C(NC(=S)Nc1cccnc1Cl)c1ccc(Cl)cc1	1.1*	15.4*	10.3*	21.1	0.6	2.7	1.1	14.9*
CCn1c(=N)n(CC(=O)c2ccc(Cl)c(Cl)c2)c2ccccc21	0.7	7.5	9.5*	64.9*	1.8	1.1	0.6	5.8*
COc1ccccc1C(=O)NNC(=S)Nc1ccccc1	-0.1	6.6	10.7*	x	3.2	1.3	0.1	9.0*
COc1ccc(S(=O)(=O)Nc2ccc(C)c(S(=O)(=O)N3CCOCC3)c2)cc1[N+](=O)[O-]	-0.8	-0.5	0.0	x	-1.0	1.1	x	x
O=C(COC(=O)c1cccc(S(=O)(=O)N2CCc3ccccc32)c1)Nc1ncc(Cl)cc1Cl	-0.6	-0.1	6.8*	17.5	-1.2	0.5	-0.2	3.0
C=CCOc1ccc(C(c2c(O)nc(SC)[nH]c2=O)c2c(O)nc(SC)[nH]c2=O)cc1	-0.5	0.4	-0.7	-2.8	3.7	0.0	x	x
O=C(Nc1ccc(F)c(F)c1)C1CCN(S(=O)(=O)c2cccc3nonc23)CC1	-1.1	-2.1	-2.6	1.1	-1.3	-0.9	x	x
O=C(CCCC(=O)OCC(=O)c1ccc(Cl)cc1)NC1CCCCC1	-1.2	0.4	-0.4	32.0	0.6	-1.4	x	x
Cc1ccccc1NC(=O)n1ncc2cc(Cl)ccc21	-0.9	0.2	-1.6	10.5	-0.8	-0.1	x	x
Cc1cc(/C(N)=N/OC(=O)c2cccc(Cl)c2)no1	1.5*	5.7	7.1*	38.0	x	0.7	0.2	2.2
SMILES	ssDAF-12 act	hgDAF12 agonist	hcDAF-12 act	AHR act	DAX1 inh-1	DAX1 inh-2	LXR ag	hcDAF12 ag
CCOC(=O)c1ccc(N=Nc2c(C)[nH]n(-c3ccccc3)c2=O)cc1	-1.6	-0.5	3.2	3.4	1.8	0.3	x	x
O=C(C1=NN[C@@H]2C(=O)N(c3cccc(F)c3)C(=O)[C@H]12)c1ccc2ccccc2n1	0.7	2.8	9.0*	98.7*	0.3	1.8	-0.2	2.6
COc1cccc(C2NC(=S)N(Cc3ccccc3)C(C)=C2C(C)=O)c1 (stereo not drawn)	-1.8	-2.5	-0.2	x	x	0.0	x	x
CN(C1CCCCC1)S(=O)(=O)c1ccc2c(c1)CCC(=O)N2	-1.5	-1.3	0.2	x	3.1	0.9	x	x
CCN1CCN(c2oc(-c3ccccc3)nc2S(=O)(=O)c2ccc(C)cc2)CC1	-0.6	0.4	0.7	x	0.5	2.4	x	x
Cc1nc2ccc(N=NC3=C(O)CC(C)(C)CC3=O)cc2s1	1.6*	12.3*	8.0*	18.3	0.8	1.4	1.5	7.5*
COc1ncnc2c1ncn2CCCN[C@H](C)c1cccc2ccccc12	-0.3	0.5	0.6	x	0.8	-0.1	x	x
COc1ccc(-c2cc(C(=O)NCc3cccnc3)no2)cc1	-0.9	6.8	-0.8	37.4	0.4	-0.1	x	x
Cn1c(/C=C/c2cccc(Br)c2)nc2ccccc2c1=O	-1.3	3.8	0.7	4.9	-0.6	0.0	x	x
Cc1nn(-c2nc3ccccc3s2)c(N)c1Sc1ccc(F)cc1	0.8	7.2	6.6*	20.4	3.4	1.7	0.8	13.8*
Cc1cc(C)c2c(N)c(C(=O)Nc3nccs3)sc2n1	2.3*	15.9*	18.0*	70.7*	-3.6	2.2	2.2	24.5*
COc1ccc(N(CC(=O)Nc2cccnc2)S(=O)(=O)c2ccccc2)cc1OC	-0.4	-1.4	0.4	0.1	0.7	0.3	x	x
COc1ccc(-c2ccc(N3C(c4ccsc4)=Cc4ccc(F)cc4C3c3c[nH]c4ccccc34)cc2)cc1 (stereo not drawn)	1.5*	8.6	8.5*	x	x	-1.2	0.1	6.9*
O=C(CSc1nc2ccccc2[nH]1)N=Nc1c(O)[nH]c2ccccc12	0.5	3.4	9.1*	53.3*	1.4	0.3	-0.1	2.5
O=C(c1ccco1)N(Cc1cccc(Cl)c1)C1CCS(=O)(=O)C1 (stereo not drawn)	-1.2	1.1	-2.2	1.2	0.4	0.2	x	x
Nc1c(-c2ccccc2)n[nH]c1-c1ccccc1	-0.7	8.1	7.0*	134.4*	-0.5	1.0	0.7	7.7*
C=CCn1c2ccccc2c(=O)c2cc(C#Cc3cc(OC)cc(OC)c3)ccc21	-2.0	0.4	-2.2	-7.6	0.5	-0.7	x	x
